This is an account of results in ChEMBL document CHEMBL1961873, “Compounds: GSK PKIS; Assays: Nanosyn kinase panel” (2012).

Each structure is given as a SMILES string.

Assay [1] has as its target MAP/microtubule affinity-regulating kinase 3 (Homo sapiens) (UniProt P27448). The following applies: at 1 µM.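 Further: reported values are averaged percent inhibition of MARK3.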
The target in assay [2] is T1, MAP/microtubule affinity-regulating kinase 4 (Homo sapiens) (UniProt Q96L34).
T1 sequence (whole entry): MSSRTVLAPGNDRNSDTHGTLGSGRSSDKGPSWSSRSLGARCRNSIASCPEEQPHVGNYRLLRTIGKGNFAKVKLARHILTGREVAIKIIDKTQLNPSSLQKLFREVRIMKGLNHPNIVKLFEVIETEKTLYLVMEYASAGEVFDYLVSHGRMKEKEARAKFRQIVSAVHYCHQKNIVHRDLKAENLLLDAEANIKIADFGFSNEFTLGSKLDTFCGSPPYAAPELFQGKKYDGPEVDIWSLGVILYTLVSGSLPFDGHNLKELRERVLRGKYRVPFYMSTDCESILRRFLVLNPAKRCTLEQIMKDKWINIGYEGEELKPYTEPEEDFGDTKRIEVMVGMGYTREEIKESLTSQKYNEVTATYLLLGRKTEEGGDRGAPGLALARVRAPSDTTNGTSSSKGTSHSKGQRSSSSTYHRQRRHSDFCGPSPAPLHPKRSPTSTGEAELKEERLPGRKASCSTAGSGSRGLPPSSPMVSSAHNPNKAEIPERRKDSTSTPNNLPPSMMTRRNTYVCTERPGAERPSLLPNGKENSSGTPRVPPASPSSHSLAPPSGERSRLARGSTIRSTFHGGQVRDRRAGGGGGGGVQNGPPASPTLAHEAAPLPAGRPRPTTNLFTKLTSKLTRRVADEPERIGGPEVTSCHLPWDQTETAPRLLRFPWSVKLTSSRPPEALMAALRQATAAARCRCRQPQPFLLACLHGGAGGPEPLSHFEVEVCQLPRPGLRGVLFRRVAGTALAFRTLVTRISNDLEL
The following applies: at 0.1 µM.

Assay [3] deals with T1, MAP/microtubule affinity-regulating kinase 4 (Homo sapiens). The following applies: at 1 µM.
Assay [4] deals with Maternal embryonic leucine zipper kinase (Homo sapiens) (UniProt Q14680). The note with it: at 0.1 µM.
Assay [5] shares this target. The following applies: at 1 µM.
In assay [6] the target is MAP kinase-interacting serine/threonine-protein kinase 1 (Homo sapiens) (UniProt Q9BUB5). The following applies: at 0.1 µM.
The target is the same in assay [7]. The note with it: at 1 µM.
The target in assay [8] is MAP kinase-interacting serine/threonine-protein kinase 2 (Homo sapiens) (UniProt Q9HBH9). The following applies: at 0.1 µM.
Assay [9] shares this target. The following applies: at 1 µM.
In assay [10] the target is Serine/threonine-protein kinase MARK2 (Homo sapiens) (UniProt Q7KZI7). The following applies: at 0.1 µM.
Assay [11] has the same target. The following applies: at 1 µM.
The target in assay [12] is PAS domain-containing serine/threonine-protein kinase (Homo sapiens) (UniProt Q96RG2). The following applies: at 0.1 µM.
The target is the same in assay [13]. The note with it: at 1 µM.
Assay [14] concerns the target Phosphorylase b kinase gamma catalytic chain, skeletal muscle/heart isoform (Homo sapiens) (UniProt Q16816). The note with it: at 0.1 µM.
For assay [15] the target is unchanged. The note with it: at 1 µM.
Assay [16] deals with T2, Phosphorylase b kinase gamma catalytic chain, liver/testis isoform (Homo sapiens) (UniProt P15735).
T2 sequence (whole entry): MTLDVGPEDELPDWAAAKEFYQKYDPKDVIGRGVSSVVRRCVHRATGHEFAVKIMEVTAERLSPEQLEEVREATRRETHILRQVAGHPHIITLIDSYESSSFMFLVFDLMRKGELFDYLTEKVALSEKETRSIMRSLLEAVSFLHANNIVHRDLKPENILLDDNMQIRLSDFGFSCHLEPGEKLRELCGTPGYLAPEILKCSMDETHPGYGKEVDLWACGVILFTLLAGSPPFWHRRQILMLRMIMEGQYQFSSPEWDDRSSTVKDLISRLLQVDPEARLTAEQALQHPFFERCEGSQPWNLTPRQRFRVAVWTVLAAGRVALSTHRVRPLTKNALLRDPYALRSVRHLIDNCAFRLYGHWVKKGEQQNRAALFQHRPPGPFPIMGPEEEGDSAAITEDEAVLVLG
The following applies: at 0.1 µM.

The target of assay [17] is T2, Phosphorylase b kinase gamma catalytic chain, liver/testis isoform (Homo sapiens). The following applies: at 1 µM.
The target of assay [18] is Serine/threonine-protein kinase pim-1 (Homo sapiens) (UniProt P11309). The following applies: at 0.1 µM.
Assay [19] has the same target. The following applies: at 1 µM.
For assay [20], the target named is Serine/threonine-protein kinase pim-2 (Homo sapiens) (UniProt Q9P1W9). The note with it: at 0.1 µM.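 Further: reported value is the mean percent inhibition of PIM2, measured in the GSK PKIS kinase inhibitor set screen.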
Serine/threonine-protein kinase pim-2 (Homo sapiens), sequence (Q9P1W9 whole entry, looked up): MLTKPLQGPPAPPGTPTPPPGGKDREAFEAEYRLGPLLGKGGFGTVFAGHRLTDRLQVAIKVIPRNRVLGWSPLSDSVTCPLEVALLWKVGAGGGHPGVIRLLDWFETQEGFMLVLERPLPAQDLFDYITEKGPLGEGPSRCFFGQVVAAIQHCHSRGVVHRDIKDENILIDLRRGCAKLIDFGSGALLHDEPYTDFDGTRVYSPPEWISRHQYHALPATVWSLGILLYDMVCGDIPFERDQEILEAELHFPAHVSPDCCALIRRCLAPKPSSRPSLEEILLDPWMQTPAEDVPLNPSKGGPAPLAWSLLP

Serine/threonine-protein kinase pim-1 (Homo sapiens), sequence (P11309 whole entry, looked up): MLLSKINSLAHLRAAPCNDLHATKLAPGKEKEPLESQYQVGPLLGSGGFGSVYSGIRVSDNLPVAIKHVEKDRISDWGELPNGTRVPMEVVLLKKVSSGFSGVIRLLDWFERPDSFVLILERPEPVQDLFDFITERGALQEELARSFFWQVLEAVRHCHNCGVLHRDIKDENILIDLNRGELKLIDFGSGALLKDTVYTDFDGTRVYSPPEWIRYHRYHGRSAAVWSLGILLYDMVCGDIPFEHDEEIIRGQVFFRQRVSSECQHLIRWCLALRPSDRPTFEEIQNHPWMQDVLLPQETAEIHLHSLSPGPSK
MAP kinase-interacting serine/threonine-protein kinase 2 (Homo sapiens), sequence (Q9HBH9 whole entry, looked up): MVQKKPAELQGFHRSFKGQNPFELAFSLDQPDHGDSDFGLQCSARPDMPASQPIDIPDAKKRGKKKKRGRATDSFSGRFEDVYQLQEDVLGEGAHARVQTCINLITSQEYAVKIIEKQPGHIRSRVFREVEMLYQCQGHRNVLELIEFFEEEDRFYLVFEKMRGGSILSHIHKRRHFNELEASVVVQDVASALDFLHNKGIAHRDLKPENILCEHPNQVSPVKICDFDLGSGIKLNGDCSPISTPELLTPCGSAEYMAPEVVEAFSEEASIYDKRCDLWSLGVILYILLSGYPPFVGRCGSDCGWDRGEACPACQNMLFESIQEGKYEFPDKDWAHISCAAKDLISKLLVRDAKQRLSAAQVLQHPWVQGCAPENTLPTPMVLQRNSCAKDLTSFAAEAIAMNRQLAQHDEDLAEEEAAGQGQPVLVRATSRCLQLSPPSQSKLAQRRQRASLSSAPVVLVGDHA
PAS domain-containing serine/threonine-protein kinase (Homo sapiens), sequence (Q96RG2 whole entry, the tested form may be a part): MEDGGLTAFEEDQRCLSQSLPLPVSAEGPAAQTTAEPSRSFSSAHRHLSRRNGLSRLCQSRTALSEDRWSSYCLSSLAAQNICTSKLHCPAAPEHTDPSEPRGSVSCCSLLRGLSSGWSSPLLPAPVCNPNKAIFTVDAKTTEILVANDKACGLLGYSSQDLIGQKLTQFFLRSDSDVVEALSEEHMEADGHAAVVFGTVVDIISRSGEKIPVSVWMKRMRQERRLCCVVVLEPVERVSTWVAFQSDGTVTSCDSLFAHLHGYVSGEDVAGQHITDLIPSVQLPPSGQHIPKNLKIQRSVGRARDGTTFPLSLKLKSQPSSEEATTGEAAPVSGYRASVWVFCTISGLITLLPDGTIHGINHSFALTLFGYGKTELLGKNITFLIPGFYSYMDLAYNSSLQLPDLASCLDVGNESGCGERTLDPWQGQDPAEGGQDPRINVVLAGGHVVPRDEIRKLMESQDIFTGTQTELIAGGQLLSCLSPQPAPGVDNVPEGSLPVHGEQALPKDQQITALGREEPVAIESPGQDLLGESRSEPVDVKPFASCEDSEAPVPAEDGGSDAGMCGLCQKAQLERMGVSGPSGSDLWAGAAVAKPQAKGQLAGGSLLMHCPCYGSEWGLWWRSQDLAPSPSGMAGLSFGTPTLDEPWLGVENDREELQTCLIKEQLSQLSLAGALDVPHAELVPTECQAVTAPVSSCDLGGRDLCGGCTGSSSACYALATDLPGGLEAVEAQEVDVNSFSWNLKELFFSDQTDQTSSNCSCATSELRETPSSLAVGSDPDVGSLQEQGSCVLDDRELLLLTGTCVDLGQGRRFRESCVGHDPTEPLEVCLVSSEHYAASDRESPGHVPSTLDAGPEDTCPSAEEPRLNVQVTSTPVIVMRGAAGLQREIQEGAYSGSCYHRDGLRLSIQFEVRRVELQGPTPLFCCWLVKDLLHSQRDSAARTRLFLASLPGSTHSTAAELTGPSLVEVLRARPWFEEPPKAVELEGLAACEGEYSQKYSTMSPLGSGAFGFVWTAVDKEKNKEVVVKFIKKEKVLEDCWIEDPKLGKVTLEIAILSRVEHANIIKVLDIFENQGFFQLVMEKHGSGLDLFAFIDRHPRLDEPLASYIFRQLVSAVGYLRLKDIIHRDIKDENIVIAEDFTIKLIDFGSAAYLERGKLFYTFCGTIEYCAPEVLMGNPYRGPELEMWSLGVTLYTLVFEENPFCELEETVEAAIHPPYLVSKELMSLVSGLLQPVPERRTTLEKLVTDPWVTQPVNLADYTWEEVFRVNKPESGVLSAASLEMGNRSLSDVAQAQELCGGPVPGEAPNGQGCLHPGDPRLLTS
MAP/microtubule affinity-regulating kinase 3 (Homo sapiens), sequence (P27448 whole entry, looked up): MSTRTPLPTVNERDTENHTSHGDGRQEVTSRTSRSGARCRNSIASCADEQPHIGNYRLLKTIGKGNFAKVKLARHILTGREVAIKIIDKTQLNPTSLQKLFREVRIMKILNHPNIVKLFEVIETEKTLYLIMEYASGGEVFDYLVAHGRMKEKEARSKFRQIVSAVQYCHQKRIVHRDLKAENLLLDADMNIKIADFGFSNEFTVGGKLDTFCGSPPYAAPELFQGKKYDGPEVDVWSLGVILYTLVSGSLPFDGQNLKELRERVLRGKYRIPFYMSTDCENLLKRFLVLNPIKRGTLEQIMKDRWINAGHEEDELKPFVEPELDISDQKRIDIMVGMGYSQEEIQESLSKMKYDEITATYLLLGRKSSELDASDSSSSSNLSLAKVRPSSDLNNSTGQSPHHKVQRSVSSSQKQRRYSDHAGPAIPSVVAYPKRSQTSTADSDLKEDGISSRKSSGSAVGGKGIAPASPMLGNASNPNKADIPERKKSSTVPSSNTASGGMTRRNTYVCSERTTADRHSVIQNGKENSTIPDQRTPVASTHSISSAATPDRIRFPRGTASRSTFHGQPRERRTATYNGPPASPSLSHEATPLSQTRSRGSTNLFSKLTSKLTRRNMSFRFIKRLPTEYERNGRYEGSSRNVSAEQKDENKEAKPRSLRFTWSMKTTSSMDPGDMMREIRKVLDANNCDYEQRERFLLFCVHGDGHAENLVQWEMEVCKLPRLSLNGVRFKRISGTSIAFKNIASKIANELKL
Maternal embryonic leucine zipper kinase (Homo sapiens), sequence (Q14680 whole entry, looked up): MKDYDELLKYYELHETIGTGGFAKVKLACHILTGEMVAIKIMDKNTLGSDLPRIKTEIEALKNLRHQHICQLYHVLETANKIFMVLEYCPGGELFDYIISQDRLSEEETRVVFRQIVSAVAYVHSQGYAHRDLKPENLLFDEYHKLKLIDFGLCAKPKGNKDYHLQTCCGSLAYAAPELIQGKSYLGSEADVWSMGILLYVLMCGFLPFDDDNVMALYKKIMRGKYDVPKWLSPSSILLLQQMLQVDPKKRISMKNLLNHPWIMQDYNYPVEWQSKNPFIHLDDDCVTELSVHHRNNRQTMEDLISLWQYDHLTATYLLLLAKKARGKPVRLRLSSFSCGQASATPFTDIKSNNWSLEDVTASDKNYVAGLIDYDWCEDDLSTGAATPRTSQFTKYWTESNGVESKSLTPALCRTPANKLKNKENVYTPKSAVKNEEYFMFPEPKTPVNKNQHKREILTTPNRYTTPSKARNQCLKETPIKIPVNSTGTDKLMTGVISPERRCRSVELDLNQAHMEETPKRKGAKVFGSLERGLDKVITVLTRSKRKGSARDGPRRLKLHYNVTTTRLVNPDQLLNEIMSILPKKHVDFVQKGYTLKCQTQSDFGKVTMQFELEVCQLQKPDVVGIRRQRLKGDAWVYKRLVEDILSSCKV
Serine/threonine-protein kinase MARK2 (Homo sapiens), sequence (Q7KZI7 whole entry): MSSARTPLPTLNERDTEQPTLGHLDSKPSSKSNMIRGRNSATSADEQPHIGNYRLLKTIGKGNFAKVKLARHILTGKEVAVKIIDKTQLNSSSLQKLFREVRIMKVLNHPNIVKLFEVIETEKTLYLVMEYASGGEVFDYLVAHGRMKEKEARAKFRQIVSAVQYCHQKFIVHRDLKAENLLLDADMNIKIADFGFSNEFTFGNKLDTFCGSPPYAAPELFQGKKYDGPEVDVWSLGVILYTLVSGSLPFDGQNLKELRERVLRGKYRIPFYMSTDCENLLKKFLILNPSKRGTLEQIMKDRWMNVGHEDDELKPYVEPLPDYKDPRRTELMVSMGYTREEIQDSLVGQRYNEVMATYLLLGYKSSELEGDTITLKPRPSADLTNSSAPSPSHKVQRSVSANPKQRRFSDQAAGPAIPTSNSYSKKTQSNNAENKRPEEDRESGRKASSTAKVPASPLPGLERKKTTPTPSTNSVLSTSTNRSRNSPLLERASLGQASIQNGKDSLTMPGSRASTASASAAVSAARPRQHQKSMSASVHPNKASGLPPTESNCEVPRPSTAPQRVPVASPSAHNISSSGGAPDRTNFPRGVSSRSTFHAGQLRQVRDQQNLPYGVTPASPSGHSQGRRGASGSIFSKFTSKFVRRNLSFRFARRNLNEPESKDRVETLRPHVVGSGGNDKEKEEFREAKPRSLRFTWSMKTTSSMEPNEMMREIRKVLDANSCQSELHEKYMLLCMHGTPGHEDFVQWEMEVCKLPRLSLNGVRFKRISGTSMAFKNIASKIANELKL
Phosphorylase b kinase gamma catalytic chain, skeletal muscle/heart isoform (Homo sapiens), sequence (Q16816 whole entry, looked up, canonical isoform): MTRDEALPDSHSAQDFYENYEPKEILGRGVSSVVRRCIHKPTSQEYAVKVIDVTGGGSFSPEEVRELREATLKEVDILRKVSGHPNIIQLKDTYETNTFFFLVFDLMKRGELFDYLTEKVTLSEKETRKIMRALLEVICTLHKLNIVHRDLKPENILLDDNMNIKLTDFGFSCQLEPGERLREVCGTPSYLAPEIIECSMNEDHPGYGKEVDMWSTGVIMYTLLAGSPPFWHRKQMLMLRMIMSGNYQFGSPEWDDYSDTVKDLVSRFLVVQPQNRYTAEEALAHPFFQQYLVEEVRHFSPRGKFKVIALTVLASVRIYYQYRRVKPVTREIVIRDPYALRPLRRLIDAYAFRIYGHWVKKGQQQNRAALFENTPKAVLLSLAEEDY

The term inhibition denotes the change of the read-out against control, counted positive when it falls. Consider `CCn1c(-c2nonc2N)nc2c(C#CC(C)(C)O)ncc(OC3CCNCC3)c21`, for which the inhibition in assay [1] was found to be 77.7%; in assay [2], 14%; in [3], 62.1%; in [4] it was 21.2%; in assay [5], 76.4%; in [6], 1.74%. The inhibition in assay [7] was 2.25%; in assay [8], 2.54%; in [9] it was 2.87%; in [10], 19.3%; in assay [11] it was 62.2%; in [12], -0.02%. For the same compound, the inhibition stood at 13.1% in assay [13]; 1.52% in assay [14]; 3.09% in assay [15]; 4.06% in [16]; 3.58% in [17]; 2.62% in [18]. Moreover, the inhibition stood at 24.1% in [19] and 1.16% in assay [20].
In the case of `CC(=O)NCc1cccc(C#Cc2cncnc2Nc2ccc(OCc3cccc(F)c3)c(Cl)c2)c1`, the inhibition in [1] was determined as 1.66%; in [2], 2.33%; in assay [3], 3.13%; in assay [4], 0.79%; in assay [5], 2.93%; in assay [6], 3.79%. For the same compound, the inhibition was 32.1% in assay [7]; 2.64% in [8]; 11.8% in assay [9]; 0.37% in assay [10]; 1.33% in assay [11]; -0.91% in assay [12]. Also, the inhibition in [13] was -1.6%; in assay [14], 3.33%; in assay [15] it was 5.96%; in assay [16] it was -0.18%; in assay [17] it was -1.04%; in [18], 1.13%. The results for the inhibition in [19] and in assay [20] were 0.22% and 0.41%, respectively.
For `COc1cccc(-c2c[nH]c3c(N/N=C/c4ccncc4)ncnc23)c1`, the inhibition in assay [1] came to 11.8%; in assay [2] it was 1.97%; in assay [3], 7.5%; in assay [4] it was 0.82%; in [5], 4.88%; in [6], 15.4%. The inhibition in assay [7] worked out at 57.1%; in assay [8], 11.8%; in assay [9] it was 51.1%; in assay [10], 0.99%; in [11] it was 5.48%; in assay [12], 0.94%. Moreover, the inhibition was -0.58% in [13]; 3.01% in assay [14]; 12.1% in assay [15]; 3.45% in assay [16]; 1.52% in assay [17]; 1.65% in assay [18]. The inhibition in [19] is 5.38%; in [20] it was -0.12%.
For `COC(=O)Nc1nc2ccc(Oc3ccc(NC(=O)Nc4cccc(Cl)c4)cc3)cc2[nH]1`, the inhibition is -0.32% in assay [1]; -0.16% in assay [2]; 0.01% in assay [3]; 1.24% in [4]; -2.93% in [5]; 1.78% in assay [6]. Besides, the inhibition in [7] is 4.14%; in assay [8], -1.23%; in assay [9] it was 0.19%; in assay [10], -0.4%; in [11], 0.42%; in [12], 1.55%. In addition, the inhibition in assay [13] was 0.95%; in [14], 1.88%; in assay [15] it was 4.58%; in assay [16] it was 1.21%; in assay [17] it was 1.57%; in assay [18], -0.68%. The inhibition was -1.08% in assay [19] and -0.32% in assay [20].
Consider `Clc1ccc(-c2nn3ncccc3c2-c2ccnc(Nc3ccccc3)n2)cc1`, for which the inhibition in assay [1] was 8.43%; in [2], 0.1%; in assay [3] it was 1.26%; in assay [4], 2.47%; in [5], 1.1%; in assay [6], 0.8%. For the same compound, the inhibition was 3.07% in [7]; 0.53% in assay [8]; 1.38% in assay [9]; 0.74% in assay [10]; 0.63% in assay [11]; -0.14% in assay [12]. Also, the inhibition in assay [13] stood at 0.05%; in assay [14], 1.22%; in assay [15], 3.66%; in [16], 0.85%; in [17], 0.51%; in assay [18] it was 0.13%. Further, the figures for the inhibition in [19] and in [20] were 0.33% and 0.34%, respectively.
As to `COc1cc(/C=N/Nc2ncnc3[nH]ncc23)ccc1O`, the inhibition in [1] was 30.6%; in assay [2], 1.99%; in assay [3], 15.4%; in [4] it was 15.3%; in assay [5] it was 75.5%; in assay [6], 4.69%. For the same compound, the inhibition in [7] was 22.6%; in assay [8], 3.33%; in [9] it was 25.7%; in assay [10] it was 4.08%; in [11] it was 17.5%; in assay [12] it was -0.24%. Besides, the inhibition is 1.75% in [13]; 4.58% in assay [14]; 16.6% in [15]; 4.03% in assay [16]; 8.53% in [17]; 1.55% in assay [18]. For the same compound, the inhibition came out at 10.9% in [19] and 0.15% in assay [20].
